The source made the active and inactive calls.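 The calls were made as follows: active = activity change under -35% in any replicate well, with more than 20 beads read in that well; inactive = the rest.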

Caspase recruitment domain-containing protein 9 (Homo sapiens) + E3 ubiquitin-protein ligase TRIM62 (Homo sapiens), sequence (Q9BVG3 whole entry, looked up, the tested form may be a part): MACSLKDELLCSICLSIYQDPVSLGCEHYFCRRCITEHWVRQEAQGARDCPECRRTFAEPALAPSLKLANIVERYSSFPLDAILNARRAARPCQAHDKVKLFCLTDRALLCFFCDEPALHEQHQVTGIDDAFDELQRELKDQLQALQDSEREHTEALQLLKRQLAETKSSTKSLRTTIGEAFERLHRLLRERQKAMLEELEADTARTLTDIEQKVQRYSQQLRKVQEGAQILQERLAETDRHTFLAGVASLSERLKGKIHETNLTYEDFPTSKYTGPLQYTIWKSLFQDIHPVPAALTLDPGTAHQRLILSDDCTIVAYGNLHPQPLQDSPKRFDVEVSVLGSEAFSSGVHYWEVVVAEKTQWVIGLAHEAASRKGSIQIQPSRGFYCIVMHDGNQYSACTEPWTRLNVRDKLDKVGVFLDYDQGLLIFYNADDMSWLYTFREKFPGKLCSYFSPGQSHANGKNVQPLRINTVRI
Caspase recruitment domain-containing protein 9 (Homo sapiens) + E3 ubiquitin-protein ligase TRIM62 (Homo sapiens), sequence (Q9H257 whole entry, looked up, the tested form may be a part): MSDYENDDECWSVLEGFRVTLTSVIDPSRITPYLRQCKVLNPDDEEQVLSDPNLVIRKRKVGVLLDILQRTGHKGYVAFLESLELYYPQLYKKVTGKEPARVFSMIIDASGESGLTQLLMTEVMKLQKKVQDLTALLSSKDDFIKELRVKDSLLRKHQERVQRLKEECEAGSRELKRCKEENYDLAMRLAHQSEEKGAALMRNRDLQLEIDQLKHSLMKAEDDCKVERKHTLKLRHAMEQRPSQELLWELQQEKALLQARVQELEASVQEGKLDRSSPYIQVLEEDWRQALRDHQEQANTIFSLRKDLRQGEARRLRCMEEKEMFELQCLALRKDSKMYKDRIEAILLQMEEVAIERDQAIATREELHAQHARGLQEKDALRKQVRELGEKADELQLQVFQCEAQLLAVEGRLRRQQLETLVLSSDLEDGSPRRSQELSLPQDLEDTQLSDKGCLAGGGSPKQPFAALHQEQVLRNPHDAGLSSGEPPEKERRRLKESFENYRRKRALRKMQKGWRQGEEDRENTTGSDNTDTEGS

This assay concerns the target Caspase recruitment domain-containing protein 9 (Homo sapiens) + E3 ubiquitin-protein ligase TRIM62 (Homo sapiens) (UniProt Q9H257+Q9BVG3). Briefly: CARD9/TRIM62 protein interaction inhibitors – cell lysate, HEK293FT lysates, Luminex bead ELISA, primary screen (AID 1259341).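 Also: PE anti-Flag signal of Flag-CARD9 captured by myc-TRIM62 beads.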 The conditions noted are these: PE fluorescence, hits give low values, concentration not given here. (In general: ELISA stands for enzyme-linked immunosorbent assay.)
Turning to `COc1ccc(-c2ccc(CCC(=O)O)o2)cc1`, the activity change, negative = inhibition is -0.268% (inactive).
The value for `C[C@H](CO)N1C[C@H](C)[C@@H](CN(C)C(=O)C2CCCCC2)OCCCC[C@H](C)Oc2ccc(NS(=O)(=O)c3ccccc3)cc2C1=O` was 6.21% (inactive); that for `O=S(=O)(c1ccc(F)cc1)N1CN(Cc2ccco2)c2nc3ccccc3nc21` was 26.6% (inactive); that for `O=C(NC(Sc1ncccn1)C(=O)c1ccccc1)c1ccccc1` (stereo unspecified) was 2.47% (inactive).
The value for `O=C(CCn1cncn1)N1CCC(n2cc(-c3ccccn3)nn2)CC1` was 3.29% (inactive); that for `Cc1ccc(N2NC(c3ccc(Br)cc3)=CCC2=O)cc1` was -5.75% (inactive).
Consider `O=C1CS/C(=N\N=C\c2ccco2)N1c1ccccc1`, for which the activity change, negative = inhibition is -3.42% (inactive).
The value for `O=C(O)C(c1ccccc1)C(c1ccccc1)c1ccccc1` (stereo unspecified) was 6.86% (inactive); that for `OCc1ccc(O)c2ncccc12` was -35% (inactive).
Turning to `NC(=O)C1(N2CCCCC2)CCN(c2ncc(NC(=O)c3ccccc3)cc2C(=O)O)CC1`, the activity change, negative = inhibition was -57.3% (active).
Take `Cc1cncc(-c2ccc(S(N)(=O)=O)cc2F)c1`: the activity change, negative = inhibition was -3.94% (inactive).
The value for `O=C(NCc1cccnc1)c1ccccc1-c1nc(-c2ccccc2)no1` was -1.01% (inactive); that for `Cc1noc(C)c1S(=O)(=O)Nc1ccc2c(c1)C(=O)N([C@H](C)CO)C[C@H](C)[C@@H](CN(C)C(=O)C1CCCCC1)OCCCC[C@H](C)O2` was 7.66% (inactive); that for `Cc1ccc2cc(CN(Cc3ccco3)S(C)(=O)=O)c(=O)[nH]c2c1` was 5.89% (inactive).
In the case of `CC1CCN(c2nc(-c3ccco3)c3c(c2C#N)CC(C)(C)OC3)CC1`, the activity change, negative = inhibition is 5.51% (inactive).
In the case of `O=C(Nc1nc(-c2ccccn2)cs1)c1cccc(-n2cnnn2)c1` it was 199% (inactive); in that of `CCOC(=O)/C=C/S(=O)(=O)c1ccc(NC(C)=O)cc1`, -8.13% (inactive); in that of `CC1=CCC(C(=O)O)C(C(=O)NC2CCCCC2)C1` (stereo unspecified), -6.81% (inactive).
On to `Cc1noc(C)c1S(=O)(=O)Nc1ccc2c(c1)C(=O)N([C@H](C)CO)C[C@H](C)[C@@H](CN(C)CC1CCCCC1)OCCCC[C@H](C)O2`, for which the activity change, negative = inhibition was 7.9% (inactive).
As for `Cc1noc(CN(C)C(=O)c2cc(-c3ccco3)nc3c(C)c(Cl)ccc23)n1`, the activity change, negative = inhibition was -1.57% (inactive).
Take `Cc1ccc(C)n1NC(=O)c1ccccc1O`: the activity change, negative = inhibition is 1.19% (inactive).
As for `Cc1ccc(-c2cc(C(=O)NCc3ccco3)c3ccccc3n2)o1`, the activity change, negative = inhibition was -2.28% (inactive).
`O=C(NCc1ccco1)c1c2c(nc3ccccc13)CCC2`: the activity change, negative = inhibition was -3.42% (inactive).
With `O=C(O)COCC(=O)NCc1ccco1`, the activity change, negative = inhibition was 1.03% (inactive).
For `CC(=O)Nc1ccc(Nc2nc(-c3nnc(-c4cccc(C)c4)o3)nc3ccccc23)cc1`, the activity change, negative = inhibition was -1.95% (inactive).
Turning to `O=C(Nc1nnc(-c2ccco2)s1)c1ccccc1`, the activity change, negative = inhibition was 1.07% (inactive).
Take `CN(C)C(CN=C1NS(=O)(=O)c2ccccc21)c1ccco1` (stereo unspecified): the activity change, negative = inhibition was -0.48% (inactive).
On to `O=[N+]([O-])c1ccc2nn(Cc3ccccc3)cc2c1`, for which the activity change, negative = inhibition is 16.2% (inactive).
For `CCOc1ccc(CNc2nc(-c3nnc(-c4ccc(F)cc4)o3)nc3ccccc23)cc1`, the activity change, negative = inhibition was 14.1% (inactive).
As for `C[C@H](CO)N1C[C@H](C)[C@@H](CN(C)CC2CCCCC2)OCCCC[C@H](C)Oc2ccc(NS(=O)(=O)c3ccccc3)cc2C1=O`, the activity change, negative = inhibition is 7.12% (inactive).
With `O=S(=O)(Nc1nccs1)c1ccc(-n2cccc2)cc1`, the activity change, negative = inhibition is 3.9% (inactive).
In the case of `NC(=O)c1ccc(CN2C(=O)C3(CCNCC3)Nc3ccccc32)cc1` it was -4.33% (inactive); in that of `COc1ccc2nc(-c3ccco3)c(-c3ccco3)nc2c1`, -3.64% (inactive).
With `O=C(CN1CCOC1=O)N1CCC2(CCC(=O)N(CCCn3ccnc3)C2)CC1`, the activity change, negative = inhibition is -6.82% (inactive).
For `c1coc(-c2cn3ccc4ccccc4c3n2)c1`, the activity change, negative = inhibition was -1.55% (inactive).
Take `CCCc1oc(C(=O)O)cc1CN`: the activity change, negative = inhibition is -4.57% (inactive).

(Values after PubChem BioAssay AID1259341 (Broad Institute, 2017).)
